Values joined by “and” are separate entries in the source; they are usually repeats but may differ in a detail not shown here. Equal entries are not always repeated. Records with an inconclusive call do not appear. Where a call stands in place of a potency, no number is given. More than one record can exist for a structure, and the calls need not agree. Active and inactive are the calls of the source. Unless noted, the call rests on the fitted dose curve.
Key:
[1] = Nuclear factor erythroid 2-related factor 2/antioxidant responsive element (Nrf2/ARE) small molecule agonists: qHTS cell viability counter screen in human keratinocytes (AID 1919968; active means well fitted curve in the direction sought with a large enough effect in the repeat runs; an effect the other way counts as inactive or inconclusive; further: nearly all actives have a fitted effect of over 55% in size; further: potency means the concentration at half of the fitted maximal effect)
Procedure, shortened: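 Parallel cytotoxicity read: KeratinoSens HaCaT cells, compound treatment 23 h, viability by CellTiter-Fluor fluorescence 1 h post-reagent.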

[2] = Nuclear factor erythroid 2-related factor 2/antioxidant responsive element (Nrf2/ARE) small molecule agonists: luciferase reporter gene qHTS assay in human keratinocytes (AID 1919969); further: nearly all actives have a fitted effect of over 35% in size; further: potency means the concentration at half of the fitted maximal effect
[3] = biological target: Gonadotropin-releasing hormone receptor (Homo sapiens) (UniProt P30968); assay: Human gonadotropin-releasing hormone receptor (GnRHR) small molecule agonists, calcium flux assay in GnRHR-HEK293 cells (AID 1920063); further: nearly all actives have a fitted effect of over 35% in size
Gonadotropin-releasing hormone receptor (Homo sapiens), sequence (P30968 whole entry, looked up): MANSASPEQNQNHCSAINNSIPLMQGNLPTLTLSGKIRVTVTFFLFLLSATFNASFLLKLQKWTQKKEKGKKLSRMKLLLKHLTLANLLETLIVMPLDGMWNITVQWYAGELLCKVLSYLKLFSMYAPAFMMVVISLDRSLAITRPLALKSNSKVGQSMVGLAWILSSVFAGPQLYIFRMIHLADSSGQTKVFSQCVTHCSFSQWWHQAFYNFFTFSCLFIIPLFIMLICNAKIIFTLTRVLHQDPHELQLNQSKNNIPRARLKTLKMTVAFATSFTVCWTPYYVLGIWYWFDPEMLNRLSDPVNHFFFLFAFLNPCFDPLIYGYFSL
Procedure, shortened: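 Calcium flux, agonist mode, human GnRHR stably integrated in HEK293; dye 1 h at 37 C before compound; Ex/Em=480/540 kinetic read, 3 min; 15 concentrations, triplicate.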

[4] = biological target: KiSS-1 receptor (Homo sapiens) (UniProt Q969F8); assay: Human kisspeptin (KISS1R) small molecule agonists, calcium flux assay in KISS1R-HEK293 cells (AID 1920064; active means well fitted curve in the direction sought with a large enough effect in the repeat runs; an effect the other way counts as inactive or inconclusive)
KiSS-1 receptor (Homo sapiens), sequence (Q969F8 whole entry, looked up): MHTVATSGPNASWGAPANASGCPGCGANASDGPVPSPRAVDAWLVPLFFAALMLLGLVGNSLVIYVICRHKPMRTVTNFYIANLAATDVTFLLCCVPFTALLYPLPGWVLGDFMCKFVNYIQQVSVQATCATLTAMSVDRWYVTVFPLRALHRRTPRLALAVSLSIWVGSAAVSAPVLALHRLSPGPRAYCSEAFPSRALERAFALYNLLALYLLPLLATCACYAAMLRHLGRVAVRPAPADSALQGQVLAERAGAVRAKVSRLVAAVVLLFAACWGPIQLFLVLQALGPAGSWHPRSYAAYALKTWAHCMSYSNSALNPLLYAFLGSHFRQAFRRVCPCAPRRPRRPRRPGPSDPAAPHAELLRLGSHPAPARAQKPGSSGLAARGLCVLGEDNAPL
Procedure, shortened: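 Triplicate 15-concentration series were applied to dye-loaded human KISS1R HEK293 cells, and agonist-evoked calcium fluorescence was captured for 3 min.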

[5] = G protein-coupled receptor (GPCR) small molecule agonists, calcium flux assay: HEK293 wild type cell line counter screen (AID 1920065)
Procedure, shortened: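 Non-specific calcium responders were flagged by adding DMSO-dissolved compounds to dye-loaded cells and reading 480/540 nm fluorescence each second for 3 min; ATP served as positive control.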

[6] = p53 small molecule agonists, cell-based qHTS assay with human liver microsomes (AID 1963577);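 further: p53 response element beta-lactamase reporter cells with liver microsomes plus NADPH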
Procedure, shortened: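 16 h, 37 C exposure of p53RE-bla cells to compounds with human liver microsomes and NADPH (0.5 mg/mL final each); detection via LiveBLAzer mixture, 2 h dark at room temperature.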

[7] = p53 small molecule agonists, cell-based qHTS assay with rat liver microsomes (AID 1963578)
Procedure, shortened: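 With rat liver microsomes and NADPH present (0.5 mg/mL final each), p53RE-bla cells are treated with compound for 16 h at 37 C. LiveBLAzer detection mixture is then applied for 2 h at room temperature in the dark.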

[8] = p53 small molecule agonists, cell-based qHTS assay with human liver microsomes: qHTS cell viability counter screen (AID 1963579); further: nearly all actives have a fitted effect of over 45% in size; further: potency means the concentration at half of the fitted maximal effect
Procedure, shortened: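 In this multiplexed counter screen, the reporter plates were subsequently treated with CellTiter-Glo so that cell viability, reflected by luminescence, could be recorded for p53RE-bla cells dosed 16 h with compounds under microsomal activation (HLM and NADPH).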

[9] = p53 small molecule agonists, cell-based qHTS assay with rat liver microsomes: qHTS cell viability counter screen (AID 1963580); further: nearly all actives have a fitted effect of over 45% in size; further: potency means the concentration at half of the fitted maximal effect
Procedure, shortened: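 Rat liver microsome (0.5 mg/mL final) and NADPH (0.5 mg/mL final) co-incubation with compounds for 16 h at 37 C on HCT-116 p53RE-bla cells; cytotoxicity taken from intracellular ATP luminescence.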

[10] = biological target: 5-hydroxytryptamine receptor 2A (Homo sapiens) (UniProt P28223); assay: 5-hydroxytryptamine receptor 2A (HTR2A) small molecule antagonists, cell-based qHTS assay (AID 1963586); further: nearly all actives have a fitted effect of over 45% in size
5-hydroxytryptamine receptor 2A (Homo sapiens), sequence (P28223 whole entry, looked up): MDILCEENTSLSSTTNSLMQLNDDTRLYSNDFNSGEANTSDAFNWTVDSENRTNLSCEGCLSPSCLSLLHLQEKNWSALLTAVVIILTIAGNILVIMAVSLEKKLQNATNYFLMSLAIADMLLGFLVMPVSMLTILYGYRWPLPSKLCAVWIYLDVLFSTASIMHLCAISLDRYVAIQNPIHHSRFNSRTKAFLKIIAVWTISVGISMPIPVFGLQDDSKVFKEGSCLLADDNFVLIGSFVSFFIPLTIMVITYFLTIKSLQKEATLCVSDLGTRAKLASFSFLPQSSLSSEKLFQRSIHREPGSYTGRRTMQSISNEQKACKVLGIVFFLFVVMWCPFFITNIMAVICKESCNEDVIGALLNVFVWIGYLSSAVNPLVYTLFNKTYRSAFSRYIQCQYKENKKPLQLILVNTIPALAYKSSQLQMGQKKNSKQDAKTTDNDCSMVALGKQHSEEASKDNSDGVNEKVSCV
Procedure, shortened: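 CHO cells stably expressing human HTR2A were plated for 18 h at 37 C, then loaded with calcium dye for 1 h. Compounds were preincubated 5 min at room temperature before DOI (4 nM solution) was added. Kinetic fluorescence was read for 3 min.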

[11] = biological target: 5-hydroxytryptamine receptor 2A (Homo sapiens) (UniProt P28223); assay: 5-hydroxytryptamine receptor 2A (HTR2A) small molecule agonists, cell-based qHTS assay (AID 1963587); further: nearly all actives have a fitted effect of over 30% in size; further: potency means the concentration at half of the fitted maximal effect
Procedure, shortened: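 Kinetic calcium-flux fluorescence (2 min, 1 sec intervals) after compound addition in agonist mode. HTR2A-CHO cells were cultured 18 h, then dye-loaded 1 h at 37 C.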

[12] = biological target: Muscarinic acetylcholine receptor M1 (Homo sapiens) (UniProt P11229); assay: Cholinergic receptor muscarinic 1 (CHRM1) small molecule antagonists, cell-based qHTS assay (AID 1963588); further: nearly all actives have a fitted effect of over 40% in size
Muscarinic acetylcholine receptor M1 (Homo sapiens), sequence (P11229 whole entry, looked up): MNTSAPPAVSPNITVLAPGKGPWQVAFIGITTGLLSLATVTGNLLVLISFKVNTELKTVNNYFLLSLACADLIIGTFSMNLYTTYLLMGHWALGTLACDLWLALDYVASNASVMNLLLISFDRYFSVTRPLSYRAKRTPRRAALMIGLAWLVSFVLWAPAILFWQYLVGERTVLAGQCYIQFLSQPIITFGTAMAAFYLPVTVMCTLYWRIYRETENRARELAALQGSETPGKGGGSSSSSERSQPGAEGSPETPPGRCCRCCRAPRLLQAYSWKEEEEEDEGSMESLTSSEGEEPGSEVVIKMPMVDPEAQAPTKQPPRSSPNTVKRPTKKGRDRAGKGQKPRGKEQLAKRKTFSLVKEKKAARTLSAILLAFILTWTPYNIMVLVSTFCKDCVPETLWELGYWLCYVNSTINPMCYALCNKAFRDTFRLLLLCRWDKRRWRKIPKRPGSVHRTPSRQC
Procedure, shortened: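 Compounds were tested at 15 concentrations in three independent runs. Dye-loaded CHRM1-CHO cells were exposed 5 min at room temperature before stimulation by acetylcholine added at 50nM. Intracellular calcium was read kinetically on FDSS for 3 min.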

[13] = biological target: Muscarinic acetylcholine receptor M1 (Homo sapiens) (UniProt P11229); assay: Cholinergic receptor muscarinic 1 (CHRM1) small molecule agonists, cell-based qHTS assay (AID 1963589); further: nearly all actives have a fitted effect of over 35% in size
Procedure, shortened: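 qHTS, 15-point titration, 3 independent runs: compounds pin-transferred onto dye-loaded CHRM1-CHO cells (human M1), calcium fluorescence followed every second to detect agonism.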

[14] = cAMP Responsive Elements (CRE) small molecule agonists, cell-based qHTS assay (AID 1963590)
Procedure, shortened: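 Quantitative HTS for CRE agonists: HEK 293T CRE-bla cells, overnight plating, 3 h compound incubation at 37 C/5% CO2, then 2 h room-temperature LiveBLAzer B/G FRET substrate loading.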

[15] = cAMP Responsive Elements (CRE) small molecule antagonists, cell-based qHTS assay (AID 1963591; active means well fitted inhibition curve with a large enough effect in the signal ratio in the repeat runs, not every such curve was filed as active; the % refers to the signal ratio)
Procedure, shortened: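 Fluorescence intensity from cleaved LiveBLAzer B/G substrate (2 h, room temperature) quantified CRE-bla activity in HEK 293T cells exposed 3 h to compound with 0.25 uM final NKH477.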

[16] = biological target: Beta-2 adrenergic receptor (Homo sapiens) (UniProt P07550); assay: Adrenergic beta2 receptor (ADRB2) small molecule antagonists, cell-based qHTS assay (AID 1963592); further: series mostly up to about 92 µM; nearly all actives have a fitted effect of over 50% in size
Beta-2 adrenergic receptor (Homo sapiens), sequence (P07550 whole entry, looked up): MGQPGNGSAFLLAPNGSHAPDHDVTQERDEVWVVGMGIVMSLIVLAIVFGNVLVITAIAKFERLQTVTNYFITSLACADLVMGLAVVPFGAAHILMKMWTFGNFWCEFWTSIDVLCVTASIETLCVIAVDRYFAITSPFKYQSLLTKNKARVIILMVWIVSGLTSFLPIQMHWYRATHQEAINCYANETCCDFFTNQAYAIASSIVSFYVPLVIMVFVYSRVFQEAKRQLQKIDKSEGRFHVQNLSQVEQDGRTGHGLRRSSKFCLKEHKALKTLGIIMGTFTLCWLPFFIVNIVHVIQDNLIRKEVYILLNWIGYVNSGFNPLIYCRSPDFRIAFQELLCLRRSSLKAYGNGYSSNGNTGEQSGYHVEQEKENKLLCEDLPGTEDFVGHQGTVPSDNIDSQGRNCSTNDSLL
Procedure, shortened: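 Assay format: CHO-ADRB2 cells, 18-20hr seeding at 37C/5% CO2, then compound plus 1nM isoproterenol agonist mix for 0.5hr RT. Homogeneous time-resolved fluorescence cAMP detection after 1hr, expressed as 665/615 nm ratio.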

[17] = biological target: Beta-2 adrenergic receptor (Homo sapiens) (UniProt P07550); assay: Adrenergic beta2 receptor (ADRB2) small molecule agonists, cell-based qHTS assay (AID 1963593);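 further: CHO cells stably overexpressing human ADRB2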
Procedure, shortened: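 CHO cells stably over-expressing ADRB2 were plated overnight at 37C, then dosed with compounds plus a stimulation mix containing 100uM IBMX and 25uM Ro-20-1724 for 0.5hr at room temperature. cAMP was measured by HTRF competition, 1hr.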

[18] = biological target: D(2) dopamine receptor (Homo sapiens) (UniProt P14416); assay: Dopamine D2 receptor (DRD2) small molecule agonists, cell-based qHTS assay (AID 1963594); further: nearly all actives have a fitted effect of over 35% in size; further: potency means the concentration at half of the fitted maximal effect
D(2) dopamine receptor (Homo sapiens), sequence (P14416 whole entry, looked up): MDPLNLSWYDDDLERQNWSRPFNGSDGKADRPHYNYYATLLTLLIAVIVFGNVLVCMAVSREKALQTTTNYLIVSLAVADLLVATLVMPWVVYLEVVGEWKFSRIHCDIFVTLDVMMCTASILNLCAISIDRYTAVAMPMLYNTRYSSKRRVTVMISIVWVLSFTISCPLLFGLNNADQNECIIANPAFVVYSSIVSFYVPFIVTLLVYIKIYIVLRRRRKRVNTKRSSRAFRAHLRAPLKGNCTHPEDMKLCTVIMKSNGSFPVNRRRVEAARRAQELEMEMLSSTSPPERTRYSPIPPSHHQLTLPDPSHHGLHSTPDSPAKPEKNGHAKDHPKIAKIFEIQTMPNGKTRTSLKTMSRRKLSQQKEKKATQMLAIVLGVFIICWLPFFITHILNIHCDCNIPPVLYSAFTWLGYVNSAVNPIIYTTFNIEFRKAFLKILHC
Procedure, shortened: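 cAMP accumulation in DRD2-HEK293 cells measured by HTRF after 1 h detection; compounds added 10 min before NKH477 (200nM […]) forskolin-analogue stimulation, 30 min at room temperature, with Ro20-1724 present at 0.1 mM final.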

[19] = biological target: D(2) dopamine receptor (Homo sapiens) (UniProt P14416); assay: Dopamine D2 receptor (DRD2) small molecule antagonists, cell-based qHTS assay (AID 1963595; active means well fitted inhibition curve with a large enough effect in the signal ratio in the repeat runs, with a control signal flat; the % refers to the signal ratio)
Procedure, shortened: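 Human DRD2 antagonist qHTS measuring cAMP by HTRF. The cells are exposed to compound for 10 min, then to NKH477 (200 nM) and quinpirole (12 nM) for 30 min at RT, with Ro20-1724 (0.1 mM) present throughout.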

[20] = p53 small molecule agonists, cell-based qHTS assay: qHTS cell viability counter screen (AID 1963581); further: nearly all actives have a fitted effect of over 45% in size; further: potency means the concentration at half of the fitted maximal effect
Procedure, shortened: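 Multiplexed with the reporter read, a CellTiter-Glo step (30 min, room temperature) gauges ATP-based viability of HCT-116 p53RE-bla cells after 16 h compound incubation at 37 C.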

Structure (SMILES) | Potency [1] | Potency [2] | Potency [3] | Potency [4] | Potency [5] | Potency [6] | Potency [7] | Potency [8] | Potency [9] | Potency [10] | Potency [11] | Potency [12] | Potency [13] | Potency [14] | Potency [15] | Potency [16] | Potency [17] | Potency [18] | Potency [19] | Potency [20]
c1ccoc1 | inactive | inactive | inactive | inactive | inactive | inactive | inactive | inactive | inactive | inactive | inactive | inactive | inactive | inactive | inactive | inactive | inactive | inactive | inactive | 
Cc1ccc2ccccc2c1 | inactive | inactive | inactive | inactive | inactive | inactive | inactive | inactive | inactive | inactive |  | inactive | inactive | inactive | inactive | inactive | inactive | inactive | inactive | inactive
O=S(=O)(c1ccccc1)c1ccccc1 | inactive | inactive | inactive | inactive | inactive | inactive | inactive | inactive | inactive | inactive |  |  | inactive | inactive | inactive | inactive | inactive |  |  | inactive
CC(Oc1ccc(Cl)cc1Cl)C(=O)O (centres undefined) | inactive | inactive | inactive | inactive | inactive | inactive | inactive | inactive | inactive | inactive | inactive |  | inactive |  |  | inactive | inactive | inactive | inactive | inactive
CCCCC(CC)C(=O)Cl (centres undefined) | inactive | inactive | inactive | inactive | inactive | inactive | inactive | inactive | inactive |  | inactive | inactive | inactive | inactive | inactive | inactive | inactive | inactive | inactive | inactive
C/C=C/CC#N | inactive | inactive | inactive | inactive | inactive | inactive | inactive | inactive | inactive | inactive | inactive | inactive | inactive | inactive | inactive | inactive |  | inactive | inactive | 
COc1ccc(C(O)(c2cncnc2)C2CC2)cc1 (centres undefined) | inactive | inactive | inactive | inactive | inactive | inactive | inactive | inactive | inactive | inactive | inactive | inactive | inactive | inactive | inactive | inactive | inactive | inactive | inactive | 
CCCCc1c(C)nc(NCC)[nH]c1=O | inactive | inactive | inactive | inactive | inactive | inactive | inactive | inactive | inactive | inactive | inactive | inactive | inactive | inactive | inactive | inactive | inactive | inactive | inactive | 
CNCC(O)c1ccc(O)cc1 (centres undefined) | inactive | inactive | inactive | inactive | inactive | inactive | inactive | inactive | inactive | inactive | inactive | inactive | inactive | inactive | inactive | inactive |  | inactive | inactive | 
O=[N+]([O-])c1ccccc1O | inactive | inactive | inactive | inactive | inactive | inactive | inactive | inactive | inactive | inactive |  | inactive | inactive | inactive | inactive | inactive | inactive | inactive | inactive | inactive
CN(C)c1ccc(C(=O)c2ccc(N(C)C)cc2)cc1 | inactive | 67.9 µM (active) and 54.5 µM (active) | inactive | inactive | inactive | inactive | inactive | inactive | inactive | inactive | inactive | inactive | inactive |  | inactive | inactive | inactive | inactive | inactive | 
CCCCNC(=O)n1c(NC(=O)OC)nc2ccccc21 | inactive | 54.2 µM (active) | inactive | inactive | inactive | inactive | inactive | inactive | inactive | inactive | inactive |  | inactive | inactive |  | inactive | inactive | inactive | inactive | 
O=[N+]([O-])c1ccc(Cl)c([N+](=O)[O-])c1 | 24.7 µM (active) and 43.3 µM (active) | 15.6 µM (active) | inactive | inactive | inactive | inactive | inactive | 36.9 µM (active) and 40.8 µM (active) | 40.8 µM (active) | inactive |  | inactive |  |  |  |  |  | inactive | inactive | 26.1 µM (active)
CCCCC1C(=O)NC(=O)N(C2CCCCC2)C1=O (centres undefined) | inactive | inactive | inactive | inactive | inactive | inactive | inactive | inactive | inactive | inactive | inactive | inactive | inactive | inactive | inactive | inactive | inactive | inactive | inactive | 
CC(O)CN1CCN(CC(=O)[O-])CCN(CC(=O)[O-])CCN(CC(=O)[O-])CC1.[Gd+3] (centres undefined) | inactive | inactive | inactive | inactive | inactive | inactive | inactive | inactive | inactive | inactive | inactive | inactive | inactive | inactive | inactive |  | inactive | inactive | inactive | 
CCCCCCCCn1sccc1=O | 1.22 µM (active) and 1.43 µM (active) | 612 nM (active) and 641 nM (active) | inactive | inactive | inactive | inactive | inactive | 40.9 µM (active) and inactive | 4.09 µM (active) and 1.35 µM (active) |  | inactive and 25.7 µM (active) | inactive | inactive |  |  |  |  | 42.8 µM (active) | inactive | 40.9 µM (active) and 38.1 µM (active)

From PubChem BioAssay (Tox21)
